# Experimental data reported in PubChem BioAssay (NCATS).
# Records with an inconclusive call do not appear. A call without a number means that no potency is given here. Active and inactive are the calls of the source. Calls follow the shape of the dose curve; as a rule, active = well fitted inhibition curve with a large enough effect; inconclusive = small, poorly fitted or top-dose-only effect; inactive = flat fitted curve, though single readings scatter.
# Target: Calcium and integrin-binding protein 1 (Homo sapiens) (UniProt Q99828)
# Assay: Primary qHTS for Identification of Calcium Integrin Binding Protein 1 (CIB1) Competitor (AID 1508620);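 also: GST tagged CIB1 binding a fluorescein labelled alphaIIb integrin peptide tracer; top concentration of the series differs between compounds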
# Details: CIB1-GST / FITC-alphaIIb peptide fluorescence polarization; series mostly up to 114 µM
# How it was run: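 Fluorescence polarization competition: CIB1-GST (1 uM final) preincubated with compound 15 min at room temperature, then FITC-labeled alphaIIb peptide (100 nM final) added for another 15 min. Polarization read at Ex 480/Em 540.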
# Sequence of Calcium and integrin-binding protein 1 (Homo sapiens) (Q99828 whole entry, looked up): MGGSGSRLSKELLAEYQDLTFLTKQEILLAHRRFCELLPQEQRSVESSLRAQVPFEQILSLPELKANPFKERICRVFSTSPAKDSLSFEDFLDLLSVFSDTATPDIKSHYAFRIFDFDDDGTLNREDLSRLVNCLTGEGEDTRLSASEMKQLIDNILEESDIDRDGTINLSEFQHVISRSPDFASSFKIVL
row,Structure (SMILES),Potency
1,O=C(/C=C/c1ccc(OC(F)(F)F)cc1)Nc1cccc([S+](=O)([O-])Nc2ccccc2F)c1,inactive
2,Cc1cc(-c2nnc3n2CCCCC3)c(C)n1-c1cccc(C#N)c1,inactive
3,O=C(O)c1ccc(O)c2ncc(N3CCCCC3)cc12,inactive
4,Cc1ccc(S(=O)(=O)N2CCN(c3nc(-c4ccco4)nc4ccccc34)CC2)cc1,inactive
5,CN(Cc1ncc[nH]1)c1ncnc2ccc(-c3ccc4c(c3)OCO4)cc12,inactive
6,O=c1c2ccccc2nc2sc(Nc3cccc4ccccc34)nn12,inactive
7,Cc1cc(NS(=O)(=O)c2ccc(NS(=O)(=O)Cc3ccc(Cl)c(Cl)c3)cc2)no1,inactive
8,COc1ccc(C2=Nn3c(nnc3-c3cccc(OC)c3OC)SC2)cc1OC,inactive
9,CC(C)(C)N[S+](=O)([O-])c1cccc(-c2nnc(SCc3ccc(C(=O)O)cc3)n2-c2ccc(F)cc2)c1,inactive
10,O=C(Nc1cccc(Cc2ccccc2)n1)c1ccc(-c2cccc([N+](=O)[O-])c2)o1,inactive
11,Nc1ccc(S(=O)(=O)N2CCN(S(=O)(=O)c3c(F)cccc3F)CC2)cc1,inactive
12,Cc1ccc(-c2nc3ccccc3s2)cc1NC(=O)c1ccc(-c2cccc(Cl)c2)o1,inactive
13,CN1CCN(c2cc(-c3nc(Nc4ccc(F)c(F)c4)c4ccccc4n3)ccn2)CC1,inactive
14,O=C(NCCc1nc2ccccc2n1CCCc1ccccc1)C1CCCCC1,inactive
15,N#Cc1cccc(OC2=NS(=O)(=O)c3ccccc32)c1,inactive
16,Fc1cnc(-c2ccccc2C(F)F)nc1NCc1ccc(-c2cccnc2)cc1,inactive
17,Oc1ccc(COCc2ccccc2)c2cccnc12,inactive
18,O=C(Nc1ccc(N2CCOCC2)c(C(F)(F)F)c1)Nc1nnc(-c2ccncc2)s1,inactive
19,Cc1noc(C)c1-c1ccc2ncnc(NCc3ccc(F)cc3)c2c1,inactive
20,O=S(=O)(NCCCCCCNS(=O)(=O)c1c(F)cccc1F)c1ccc2c(c1)OCCO2,inactive
21,O=S(=O)(NC1CCC(NS(=O)(=O)c2c(F)cccc2F)CC1)c1ccc2c(c1)OCCO2 (configuration not stated),inactive
22,O=S(=O)(NCCNS(=O)(=O)c1c(F)cccc1F)c1ccc2c(c1)OCCO2,inactive
